In the library only some 3.3% were active in any assay of this set; here they are far more common.
FGF22 binding-1 – FGF22 (human) thermal shift binding; 1.5% of 340,000 active; activity (Tm shift, normalised), % at 9.99 µM; recombinant FGF22 thermal shift, SYPRO orange fluorescence; percent of sucrose octasulfate shift, DMSO zero;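 active = mean Tm shift, scaled 0 neutral to 100 positive control, at about 1.3% or above, every replicate too, limit read from the data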
Target sequence (Q9HCT0 whole entry, looked up): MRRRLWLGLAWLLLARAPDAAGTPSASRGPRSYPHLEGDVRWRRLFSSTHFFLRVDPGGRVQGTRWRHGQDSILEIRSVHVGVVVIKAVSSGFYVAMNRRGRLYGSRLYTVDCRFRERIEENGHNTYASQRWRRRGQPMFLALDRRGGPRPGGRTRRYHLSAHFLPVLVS
INS-1E GSIS act – GLuc luminescence reporter in INS-1E cells, primary screen for activators of glucose-dependent secretion of insulin; INS-1E GLuc reporter insulin secretion, 2-3 h; activation, % at 16.6 µM; 0.61% of 370,000 active; AID 743287;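 active = lowest replicate activation of at least 40%, so every replicate reaches that level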;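 note: 0% = median of neutral control wells and 100% = median of IBMX positive control wells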
Casp6 inh – caspase-6 (human) enzyme inhibition; P55212; AID 686996; inhibition, % at 12.5 µM; 0.53% of 350,000 active; purified caspase-6, Z-VEID-R110 cleavage fluorescence;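 active = mean inhibition across replicates at least about 35%, with every replicate also reaching that limit, limit read from the data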;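 note: 0% = median of neutral control wells and 100% = no fluorescence left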
ERAP1 HTS inh – inhibitors of human ERAP1 aminopeptidase; inhibition, % at 10.7 µM; recombinant ERAP1, Leu-AMC fluorescence, 60 min; Q9NZ08; AID 652197; 0.15% of 340,000 active;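 active = mean replicate inhibition of at least 30%, or all replicates individually reaching that 30% level; inactive = mean below 30% and not every replicate reaching it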;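 note: 0% = neutral control wells and 100% = L-leucinethiol positive control wells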
SIRT5 inh – blocks human SIRT5 desuccinylation of peptide; Purified SirT5, succinyl-peptide AMC, trypsin-coupled fluorescence; inhibition, % at 15 µM; 1.1% of 330,000 active; AID 652115; in the data active = inhibition above about 15%
Target sequence (Q9NXA8 whole entry, looked up): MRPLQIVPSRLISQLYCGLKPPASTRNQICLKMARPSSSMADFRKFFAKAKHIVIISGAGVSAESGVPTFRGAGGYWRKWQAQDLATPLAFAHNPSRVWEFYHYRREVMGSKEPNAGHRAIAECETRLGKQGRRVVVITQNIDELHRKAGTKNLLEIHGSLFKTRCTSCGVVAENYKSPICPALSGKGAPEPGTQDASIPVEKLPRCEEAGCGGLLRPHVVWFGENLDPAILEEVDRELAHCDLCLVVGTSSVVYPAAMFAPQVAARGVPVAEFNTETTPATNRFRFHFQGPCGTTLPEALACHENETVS
FGF22 binding-2 – binders of human FGF22 by thermal shift. AID 720646. thermal shift activity, °C (ΔTm) at 38 µM. shares compounds with FGF22 binding-1. 2% of 1,000 active. recombinant FGF22 thermal shift, SYPRO orange fluorescence;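 active = fitted rise in melting shift crosses a set limit at or below the top valid dose tested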
FGF22 TSA DP – binds human FGF22 shifting its melting temperature. shares compounds with FGF22 binding-1. 50 tested, under 10 active. Thermal shift assay, SYPRO orange, melting temperature shift. AID 743017. Tm shift (activity), % at 38 µM;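 active = compounds whose fitted dose curve of melting temperature shift rises past a set threshold within the tested doses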
TSA no protein – counter-screen for FGF22 binders: compound-only thermal shift, no protein; AC50, µM (top dose mostly 38 µM); shares compounds with FGF22 binding-1; 2% of 1,000 active; compound-only SYPRO orange thermal shift counter-screen;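 active = rising signal whose fitted curve reaches the 0.54 level within the top valid dose, showing a melting point, actives reach about 13 µM in these data; inactive = the rest, including activity in the opposite direction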; note: value is where the raw curve crosses a fixed level and not half-maximal
Starred values were filed as active, the others as inactive; i = inactive; · = not tested or not shown; [ ] = remark or other dose.

SMILES	FGF22 binding-1	INS-1E GSIS act	Casp6 inh	ERAP1 HTS inh	SIRT5 inh	FGF22 binding-2	TSA no protein	others
COc1ccc(-c2nc(-c3ccc(O)cc3O)cs2)cc1OC	2.5*	·	-1	-3	2	0.11	i	FGF22 TSA DP=0
O=C(NN=Cc1ccc(O)cc1)c1ccccc1NS(=O)(=O)c1cccs1	1.8*	14	-1	-7	4	0.025	i
Cc1ccc(S(=O)(=O)N2CCC(C(=O)Nc3nnc(-c4ccc(F)cc4)s3)CC2)cc1	·	29	·	·	·	·	·
O=c1c2ccccc2oc2ccc(NCCCN3CCOCC3)cc12	0	·	0	-1	0	·	·
O=C(C[C@@H]1CC[C@@H](NC(=O)Nc2cc(F)ccc2F)[C@H](CO)O1)NCCCN1CCOCC1	39*	3	1	3	-4	0.23[42 µM]	i
C/C=C/c1ccc([C@H]2[C@@H](CO)N(C(=O)C3CC3)C23CN(S(=O)(=O)CC)C3)cc1	·	4	1	6	0	·	·
O=C(C[C@@H]1CC[C@@H](NC(=O)C2CCC2)[C@H](CO)O1)NC1CCCCC1	0	-3	6	0	3	·	·
CCNc1c(NS(=O)(=O)c2ccc(Br)s2)c(=O)oc2ccccc12	1.8*	23	-5	2	0	0.043	i
CCc1nnc(NS(=O)(=O)c2ccc(Nc3ccc([N+](=O)[O-])c4nonc34)cc2)s1	2.0*	-26	25	19	7	0.2	i
Cc1ccc(S(=O)(=O)N2C[C@@H](O)COC[C@@H]3O[C@@H](CC(=O)NCc4ccc(Cl)c(Cl)c4)CC[C@H]32)cc1	1.4*	-10	0	0	2	0.1[42 µM]	i	FGF22 TSA DP=0
C[C@H](CO)N1C[C@H](C)[C@@H](CN(C)C)Oc2cc(C#CC3CCCCC3)ccc2S1(=O)=O	0	-18	2	-5	12	·	·
O=C(c1ccccc1)N1CC(=O)N2[C@H](C1)[C@@H](c1ccc(C#CC3CC3)cc1)[C@@H]2CO	1.8*	-10	4	4	-4	0.055[42 µM]	i
O=C(C[C@@H]1CC[C@H]2[C@@H](COC[C@@H](O)CN2C(=O)c2ccccc2F)O1)NCc1ccccc1	1.8*	8	0	0	1	0.033[42 µM]	i
Cc1ccc(-n2c3c(cc(C(=O)NCC(=O)c4ccccc4)c2=O)C(=O)CCC3)cc1	0	41	1	-2	-2	·	·
C[C@H](CO)N1C[C@H](C)[C@@H](CN(C)C(=O)Nc2cc(F)ccc2F)Oc2cc(-c3cccc(F)c3)ccc2S1(=O)=O	0	-21	0	1	6	·	·
CCN(CC(=O)Nc1c(F)cccc1F)C(=O)c1ccc2c(=O)n3c(nc2c1)CCC3	·	1	-2	-1	-1	·	·
COc1ccccc1-c1ccc2n(c1=O)C[C@@H]1[C@@H](CO)[C@H](C(=O)NC3CCC3)N(C(=O)NC(C)C)[C@H]21	15*	-2	3	0	-13	0.026	i
OC[C@@H]1[C@@H](c2ccc(-c3cccnc3)cc2)[C@@H]2CN(Cc3ccccn3)CCCCN12	1.5*	-1	-1	-1	-2	0.022	i
CCOC(=O)c1c(C)[nH]c(C)c1C(=O)COC(=O)/C=C/c1ccccc1[N+](=O)[O-]	2.0*	2	4	1	0	-0.03	i
Cc1nn(-c2ccccc2)c(Cl)c1/C=N/NC(=O)c1cccnc1	17*	6	4	0	-2	0.11	i
CN1C(=O)c2cc(NC(=O)c3ccccc3F)ccc2OC[C@@H]2O[C@@H](CC(=O)NCc3ccc4c(c3)OCO4)CC[C@H]21	0	-8	1	2	10	·	·
O=C(O)COn1c(-c2ccc(Cl)cc2)nc2ccc(Cl)cc21	0	16	-1	0	4	·	·
CC(C)C(c1nnnn1CCc1ccccc1)N1CCSCC1 (centres undefined)	3.1*	-12	-1	0	-2	0.032	i
COc1ccc(Cl)cc1NC(=O)CSc1nnc(Cc2ccc(C)cc2)c(=O)[nH]1	0	-22	-3	-1	3	·	·
CCC(=O)Nc1ccc2c(c1)OC[C@H](C)N(C(=O)CC1CC1)C[C@H](C)[C@H](OC)CN(C)C2=O	-1	6	1	1	5	·	·
SMILES	FGF22 binding-1	INS-1E GSIS act	Casp6 inh	ERAP1 HTS inh	SIRT5 inh	FGF22 binding-2	TSA no protein	others
N#CCc1nn(-c2ccccc2)c2ncnc(N)c12	1.5*	71*	3	0	-1	-0.003	i
COc1ccccc1C(=O)N1C[C@H]2[C@@H](c3ccccc31)[C@H](CO)N2C(=O)C1CCCCC1	1.7*	-2	-3	5	-2	0.02	i
COC(=O)[C@@H]1CCCN1C(=O)CCc1nnc(CCc2c[nH]c3ccccc23)o1	0	-2	-3	-2	0	·	·
C[C@H](CO)N1C[C@H](C)[C@H](CN(C)CC2CCCCC2)Oc2ccc(NS(=O)(=O)c3ccccc3)cc2C1=O	0	-7	2	-3	1	·	·
O=C(N/N=C/c1c[nH]c2ccccc12)c1cccs1	2.2*	-12	2	3	0	·	i	FGF22 TSA DP=0
CN1c2ccc(-c3ccc(F)cc3)cc2[C@@H]2[C@@H](CCN2C(=O)c2cccc(F)c2)[C@@H]1CO	-1	-24	-3	-1	8	·	·
COC(=O)[C@]1(Cc2ccccc2)N[C@H](CN(C)S(=O)(=O)c2ccc(C)cc2)[C@@H]2C(=O)N(Cc3ccccc3)C(=O)[C@@H]21	1.4*	31	4	-1	8	-0.13	i
Cc1c(NC(=O)/C(C#N)=C/c2ccc3ccccc3c2)c(=O)n(-c2ccccc2)n1C	0	·	0	-4	-3	·	·
O=C(Nc1ccc2snnc2c1)N1CCN(c2ccccc2)CC1	·	20	·	·	·	·	·
CC(C)NC(=O)N1C[C@H]2[C@@H](c3ccccc31)[C@H](CO)N2C(=O)c1cccnc1	1.3*	5	1	·	-1	-0.023	i
Nc1nnc(CC(=O)N/N=C/c2cc([N+](=O)[O-])cc(Br)c2O)s1	1.8*	-4	33	1	47*	·	i
CCCNC(=O)N1[C@@H]2CN(C(=O)c3ccccc3)c3ccccc3[C@@H]2[C@@H]1CO	1.8*	-4	·	·	·	0.23[42 µM]	i
CCC/C(=C1/c2ccccc2C(=O)N1c1ccccc1)c1ccc2c(c1)OCO2	0	-1	-3	0	·	·	·
